High-throughput results from PubChem BioAssay.
KB-V1 cytotox: qHTS assay for MDR1-selective chemotherapeutics: Primary screen using the drug-selected MDR subline cells KB-V1. KB-V1 MDR cells viability, CellTiter-Glo, 72 h. Potency, µM (series often up to 46.1 µM), hits mostly cytotoxic. 400,000 compounds, 3.4% hits. AID 1347076, 2019; further: on the % scale 0 is the no-effect control and ±100 the full control effect; nearly all actives have a fitted effect of over 60% in size
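Following 72 h at 37 degrees C with compound, KB-V1 cell viability was read by CellTiter-Glo luminescence, medium being phenol-red-free DMEM plus 10% FBS; concentration-response parameters came from normalized, curve-fitted qHTS data.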
ALOX12 inh: Primary qHTS assay for inhibitors of human arachidonate 12S-lipoxygenase (ALOX12): Round 2; AID 1671190, 2021; 580,000 compounds, 1.1% hits; purified 12hLO, xylenol orange hydroperoxide absorbance; Potency, µM (doses to about 108 µM), for inactives: at the top dose activity change, negative = inhibition, most hits filed as inhibitors; further: on the % scale 0 is the no-effect control and ±100 the full control effect
Target sequence (P18054 whole entry, looked up): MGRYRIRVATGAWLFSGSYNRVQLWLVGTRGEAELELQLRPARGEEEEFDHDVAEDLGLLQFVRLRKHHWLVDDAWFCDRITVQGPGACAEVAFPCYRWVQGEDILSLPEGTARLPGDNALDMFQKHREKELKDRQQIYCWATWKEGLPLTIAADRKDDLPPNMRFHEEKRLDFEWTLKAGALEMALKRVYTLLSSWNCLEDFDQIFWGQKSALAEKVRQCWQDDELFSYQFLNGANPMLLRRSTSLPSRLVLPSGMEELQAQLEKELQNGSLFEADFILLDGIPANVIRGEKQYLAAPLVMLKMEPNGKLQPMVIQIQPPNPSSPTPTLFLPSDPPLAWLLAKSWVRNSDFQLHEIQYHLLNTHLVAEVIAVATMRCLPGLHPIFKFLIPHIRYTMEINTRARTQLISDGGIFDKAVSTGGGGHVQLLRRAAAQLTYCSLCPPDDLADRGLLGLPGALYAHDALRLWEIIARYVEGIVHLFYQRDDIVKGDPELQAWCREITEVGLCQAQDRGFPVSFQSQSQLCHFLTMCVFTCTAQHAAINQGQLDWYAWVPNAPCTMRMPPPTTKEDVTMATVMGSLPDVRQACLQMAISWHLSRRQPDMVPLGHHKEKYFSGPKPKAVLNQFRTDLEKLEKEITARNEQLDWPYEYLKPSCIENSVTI
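Purified human 12hLO at 150 nM in 25 mM Hepes, 0.01% Triton X-100, pH 7.0, preincubated 15 min at room temperature with compound. Reaction started with 40 uM arachidonic acid, 30 min at room temperature. Hydroperoxide measured by Fe-xylenol orange, 573/405 nm absorbance ratio.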
KB-3-1 cytotox: qHTS assay for MDR1-selective chemotherapeutics: Primary screen using the parental adenocarcinoma cell KB-3-1 | KB-3-1 viability, CellTiter-Glo ATP luminescence, 72 h | Potency, µM (doses to about 46.1 µM), usual class: cytotoxic | 400,000 compounds, 1.4% hits; further: on the % scale 0 is the no-effect control and ±100 the full control effect; nearly all actives have a fitted effect of over 60% in size
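KB-3-1 cells, DMEM (no phenol red) + 10% FBS; compound by pin transfer, 72 h, 37 °C. Readout: CellTiter-Glo luminescence after 10 min. Data normalized, curve-fitted.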
MCF10A rereplic: A quantitative high throughput screen for small molecules that induce DNA re-replication in MCF 10a normal breast cells; MCF 10A DNA re-replication, Hoechst nuclear intensity, 48 h; Potency, µM (series often up to 46.1 µM), without a hit: at the top dose activity, positive = re-replication, most hits filed as activators; 350,000 compounds, 2.9% hits; AID 624296, 2012; further: % of control where 0% means no effect; nearly all actives have a fitted effect of over 50% in size
PINK1 expr mod: A Quantitative High throughput Screen to Identify Chemical Modulators of PINK1 Expression; PINK1 immunofluorescence, high-content cytometry, 24 h; Potency, µM (highest dose often 76.6 µM), without a hit: top-dose activation (PINK1 increase), hits mostly activators; 410,000 compounds, 0.2% hits; AID 624263, 2012; active means well fitted activation curve with a large enough effect; inconclusive means small, poorly fitted or top-dose-only effect; cell line not stated here; further: % of control where 0% means no effect; nearly all actives have a fitted effect of over 65% in size
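Decision-based qHTS: stable cells, 24 h exposure to five compound concentrations, CCCP as control. Fixed cells stained for PINK1 plus nuclear, mitochondrial and cell markers, cytometer read.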
SW480 rereplic: A quantitative high throughput screen for small molecules that induce DNA re-replication in SW480 colon adenocarcinoma cells; SW480 DNA re-replication, Hoechst DNA content imaging, 48 h; Potency, µM (highest dose often 46.1 µM), for inactives: at the highest dose re-replication activation, usual class: activators; 340,000 compounds, 1.8% hits; further: % of control where 0% means no effect; nearly all actives have a fitted effect of over 55% in size
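DNA re-replication was detected as more nuclei of elevated Hoechst intensity after 48 hr exposure to compound (23 nL pinned per well of 250 cells).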
Active calls of the source: *; i = inactive; ? = inconclusive; . = no result given; [ ] = dose if it differs, or a comment. Only some compounds are listed: those with a hit (about 5.8% of all), similar ones and a draw of the others. Unless noted, the call rests on the fitted dose curve; in most records, active means well fitted curve in the direction sought with a large enough effect; inconclusive means small, poorly fitted or top-dose-only effect, or another doubt; inactive means no such curve, though single readings can be large; an effect the other way counts as inactive or inconclusive. Potency means the concentration at half of the fitted maximal effect.

SMILES	KB-V1 cytotox	ALOX12 inh	KB-3-1 cytotox	MCF10A rereplic	PINK1 expr mod	SW480 rereplic
CCCCN1CC(O)=C(c2nc3ccccc3[nH]2)C1=N	i	-4.1%	i	?	6.9%	23.0%
COc1ccc(-n2c(C)c(C)c3c2ncn2nc(-c4cccs4)nc32)cc1	.	18.3%	.	.	.	.
O=C(CCc1ccco1)Nc1ccc(N2CCCC2)cn1	.	-15.7%	.	.	.	.
COc1cccc(C(=O)NCC2CCCN(Cc3ccc(C)s3)C2)c1OC (centres undefined)	.	50.0%	.	.	.	.
CCN1C(=O)c2cccc3c(S(=O)(=O)NCc4ccccc4)ccc1c23	i	10.8%	i	16.4µM*	2.8%	?
CCC(=O)c1ccc2c(c1)N(CCCN1CCN(CCO)CC1)c1ccccc1S2	.	.	.	33.5µM*	.	?
O=C(Cc1c(F)cccc1Cl)Nc1nccs1	i	25.2%	i	-0.1%	2.7%	-0.8%
COc1ccc(C(CCNCc2ccc(N(C)C)cc2)C(C)C)cc1 (centres undefined)	16.4µM*	?	i	?	?	?
CCN(CC)S(=O)(=O)c1cc(C(=O)Nc2ccc(Cl)cn2)ccc1C	9.2µM*	0.0%	i	9.7%	-1.3%	-3.9%
c1ccc(-c2csc3ncnc(-n4cnc5ccccc54)c23)cc1	?	-7.6%	i	?	0.2%	13.2%
Cc1occc1C(=O)NNC(=O)COc1ccc(Br)cc1Br	14.6µM*	-2.3%	i	4.3%	1.3%	1.0%
Cc1cc(C)nc(SCC(=O)Nc2ccccc2[N+](=O)[O-])n1	23.1µM*	25.3%	i	0.7%	-5.6%[38.3 µM]	-3.1%
CC(=O)Nc1ccc(S(=O)(=O)Nc2ccc3c(c2)N(S(C)(=O)=O)CC3)cc1	.	-5.0%	.	.	.	.
CCOC(=O)c1ccc(-n2cccc2/C=C2\NC(=O)NC2=O)cc1	7.31µM*	-11.4%	5.8µM*	7.31µM*	9.9%	18.4µM*
CCOC(=O)C(CCCCCC(NC(C)=O)(C(=O)OCC)C(=O)OCC)(NC(C)=O)C(=O)OCC	.	-51.1%	.	.	.	.
COC(=O)[C@@]12C[C@@H](CC(=O)NCC34CC5CC(CC(C5)C3)C4)C(=O)N(CCc3ccc(OC)c(OC)c3)C1=CCC(C)(C)C2	23.1µM*	?	?	.	.	.
COc1ccc(CNCC(O)COc2ccc(C(C)(C)c3ccccc3)cc2)cc1 (centres undefined)	?	?	?	?	-4.1%	?
CCn1nc(C(=O)N(C)CCOc2ccccc2C)c2ccccc2c1=O	.	1.9%	.	.	.	.
CC(=O)Nc1ccc(NC2=C(Cl)C(=O)c3ccccc3C2=O)cc1	?	-1.2%	16.4µM*	?	-4.6%	5.17µM*
COc1cccc(-c2ccc(C#N)c(OC(=O)c3c(Cl)cccc3Cl)n2)c1	16.4µM*	-10.8%	i	25.0%	4.7%	-68.5%
CN(CC(=O)Nc1cccc(F)c1)C(=O)/C=C/c1ccc(S(=O)(=O)N2CCCCCC2)cc1	18.4µM*	-1.5%	i	7.8%	1.5%	6.7%
CCCCCCCCC(=O)OCC	.	-2.9%[176 µM]	.	.	.	.
COC(=O)C1=CN(c2ccc(OC)cc2)C(N)=C(C#N)C1c1cccc2ccccc12 (centres undefined)	?	?	18.4µM*	.	.	.
COc1ccc(/C=C/C(=O)OCCCC(c2ccc(F)cc2)c2ccc(F)cc2)cc1OC	.	-7.0%	.	.	.	.
CC1CN(Cc2ccc(C#N)cc2Cl)CC(C)O1 (centres undefined)	i	?	i	-7.1%	0.1%	-6.4%
SMILES	KB-V1 cytotox	ALOX12 inh	KB-3-1 cytotox	MCF10A rereplic	PINK1 expr mod	SW480 rereplic
N#Cc1cc2ccccc2nc1SCC(=O)Nc1ccccc1N1CCOCC1	4.61µM*	-0.9%	i	-2.4%	6.8%	-7.9%
Cc1cc(C)cc(NC(=O)CC23CC4CC(C2)CC(n2nnc(C)n2)(C4)C3)c1	i	-0.1%	i	?	-1.0%	-1.1%
O=S(=O)(Nc1nc2ccccc2nc1Cl)c1cccc(C(F)(F)F)c1	i	-7.2%	i	16.4µM*	?	-2.8%
CCNC(=O)CC1C(=O)N(C)C(=S)N1NC(=O)c1ccc(Cl)cc1 (centres undefined)	i	?	i	3.9%	-2.7%	0.5%
CCCCCC(=O)N[C@@H](Cn1cc(F)c(=O)[nH]c1=O)C(=O)O	.	5.8%[176 µM]	.	.	.	.
COc1cccc(-c2csc3ncnc(Sc4nnnn4C)c23)c1	?	-19.3%	?	?	3.9%	0.326µM*
Cc1cccc(C)c1NC(=O)CSc1nc(C)c(CC(=O)c2ccc(Br)cc2)c(C)c1C#N	?	0.0%	?	16.4µM*	3.0%	9.8%
O=C(Nc1nc(COc2ccccc2)cs1)C12CC3CC(CC(C3)C1)C2	i	28.2µM*	i	8.2µM*	28.3%[38.3 µM]	-3.0%
O=C(C1CC(=O)N(c2n[nH]c3ccccc23)C1)N1CCc2c([nH]c3ccccc23)C1 (centres undefined)	.	10.9%	.	.	.	.
Cc1cc(N/N=C/c2ccc(Cl)cc2Cl)nc(NCc2ccccc2)n1	8.2µM*	-29.0%	i	?	16.3%	?
O=C(NCc1ccco1)C12CC3CC(C1)CC(C(=O)NCc1ccco1)(C3)C2	20.6µM*	-5.8%	i	-2.1%	4.8%[38.3 µM]	-2.7%
COc1cccc(N2CCN(Cc3nnnn3C3CCCCC3)CC2)c1	23.1µM*	-2.7%	i	-0.2%	1.2%	1.2%
CN(CC(=O)NC(C)(C)C)C(=O)c1ccc2ccccc2n1	.	45.6%	.	.	.	.
CC(C)NC(=O)CCCC(=O)NCC1(c2ccccc2)CC1	.	54.0%	.	.	.	.
Cc1cc(N2CCN(C)CC2)ccc1NC(=O)c1ccc(-c2ccc(Cl)cc2)o1	i	-23.2%	i	1.16µM*	-1.7%	6.3%
O=C(CC1CCCCN(Cc2ccccc2)C1=O)N1CCc2ccccc2C1 (centres undefined)	.	27.5%	.	.	.	.
CCOC(=O)c1cccc(NS(=O)(=O)c2cc(Br)cc3c2N(C(=O)C2CC2)CC3)c1	i	-6.7%	20.6µM*	.	0.7%	.
NC(=O)Cc1c[nH]c2ncc(-c3cccc(C(F)(F)F)c3)cc12	.	15.2%[176 µM]	.	.	.	.
